Data published in PubChem BioAssay AID1159580 (chemical genetic matrix, 2015).
Hit rate of the full screen: of about 5,500 compounds, about 2,000 (36%) were called active. Roughly 18% stayed inconclusive and do not appear here. No stated cut-off is given here; in the data, active means normalized growth mostly below about 0.91 (no sharp cut-off); inconclusive means no clear call, values can overlap the other calls; inactive means mostly above about 0.92. The list shows a part of the results.

Assay: chemical genetic growth profiling, strain panel (AID 1159580);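 further: tested at 20 µM; growth read once vehicle control cultures reached saturation at 30 °C; 1 = growth at the plate median or of vehicle wells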
Conditions: growth OD

Measured: normalized growth

C=C1C(C)C2C(Cc3ccccc3)NC(=O)C23OC(=O)/C=C/C(O)CCCC(C)C/C=C/C3C1O (stereo unspecified)
inactive: S. cerevisiae deletion strains, locus YAL013W, strain DEP1, stronger effect = lower value 1.01 | S. cerevisiae deletion strains, locus YBR021W, strain FUR4, stronger effect = lower value 1.01 | S. cerevisiae deletion strains, locus YBR229C, strain ROT2, stronger effect = lower value 1 | S. cerevisiae deletion strains, locus YCL029C, strain bik1, stronger effect = lower value 0.997 | S. cerevisiae deletion strains, locus YDL035C, strain GPR1, stronger effect = lower value 1.02 | S. cerevisiae deletion strains, locus YDL074C, strain BRE1, stronger effect = lower value 1.04 | S. cerevisiae deletion strains, locus YDL101C, strain DUN1, stronger effect = lower value 1.01 | S. cerevisiae deletion strains, locus YDL134C, strain PPH21, stronger effect = lower value 1.01 | S. cerevisiae deletion strains, locus YDL185W, strain tfp1, stronger effect = lower value 1 | S. cerevisiae deletion strains, locus YDL192W, strain arf1, stronger effect = lower value 1 | S. cerevisiae deletion strains, locus YDR101C, strain arx1, stronger effect = lower value 0.995 | S. cerevisiae deletion strains, locus YDR150W, strain NUM1, stronger effect = lower value 1.01 | S. cerevisiae deletion strains, locus YDR162C, strain NBP2, stronger effect = lower value 0.998 | S. cerevisiae deletion strains, locus YDR318W, strain mcm21, stronger effect = lower value 1 | S. cerevisiae deletion strains, locus YDR388W, stronger effect = lower value 1 | S. cerevisiae deletion strains, locus YDR502C, strain sam2, stronger effect = lower value 0.996 | S. cerevisiae deletion strains, locus YEL061C, strain CIN8, stronger effect = lower value 1 | S. cerevisiae deletion strains, locus YER110C, stronger effect = lower value 0.997 | S. cerevisiae deletion strains, locus YER155C, strain BEM2, stronger effect = lower value 0.993 | S. cerevisiae deletion strains, locus YER167W, strain BCK2, stronger effect = lower value 1.01 | S. cerevisiae deletion strains, locus YGL078C, strain dbp3, stronger effect = lower value 1 | S. cerevisiae deletion strains, locus YGL086W, strain mad1, stronger effect = lower value 0.988 | S. cerevisiae deletion strains, locus YGL248W, strain PDE1, stronger effect = lower value 0.997 | S. cerevisiae deletion strains, locus YGR078C, strain PAC10, stronger effect = lower value 1.02 | S. cerevisiae deletion strains, locus YGR135W, strain pre9, stronger effect = lower value 0.999 | S. cerevisiae deletion strains, locus YGR229C, strain SMI1, stronger effect = lower value 1.03 | S. cerevisiae deletion strains, locus YGR252W, strain gcn5, stronger effect = lower value 1 | S. cerevisiae deletion strains, locus YHR030C, strain SLT2, stronger effect = lower value 1 | S. cerevisiae deletion strains, locus YHR079C, strain IRE1 (second series), stronger effect = lower value 0.987 | S. cerevisiae deletion strains, locus YHR094C, strain hxt1, stronger effect = lower value 1.01 | S. cerevisiae deletion strains, locus YHR129C, strain ARP1, stronger effect = lower value 0.998 | S. cerevisiae deletion strains, locus YHR200W, strain rpn10, stronger effect = lower value 1 | S. cerevisiae deletion strains, locus YIL066C, strain RNR3, stronger effect = lower value 1.02 | S. cerevisiae deletion strains, locus YIL073C, strain SPO22, stronger effect = lower value 1.06 | S. cerevisiae deletion strains, locus YIL125W, strain kgd1, stronger effect = lower value 0.984 | S. cerevisiae deletion strains, locus YIR030C, strain dcg1, stronger effect = lower value 0.998 | S. cerevisiae deletion strains, locus YJL095W, strain BCK1, stronger effect = lower value 1 | S. cerevisiae deletion strains, locus YJL134W, strain LCB3, stronger effect = lower value 1 | S. cerevisiae deletion strains, locus YJL168C, strain set2, stronger effect = lower value 0.998 | S. cerevisiae deletion strains, locus YJL187C, strain SWE1 (second series), stronger effect = lower value 1.01 | S. cerevisiae deletion strains, locus YJR043C, strain POL32, stronger effect = lower value 1.01 | S. cerevisiae deletion strains, locus YJR075W, strain HOC1, stronger effect = lower value 0.996 | S. cerevisiae deletion strains, locus YKL009W, strain mrt4, stronger effect = lower value 1.01 | S. cerevisiae deletion strains, locus YKL068W, stronger effect = lower value 1 | S. cerevisiae deletion strains, locus YKL085W, strain MDH1 (second series), stronger effect = lower value 0.999 | S. cerevisiae deletion strains, locus YKL085W, strain MDH1, stronger effect = lower value 0.999 | S. cerevisiae deletion strains, locus YKL190W, strain CNB1, stronger effect = lower value 1.01 | S. cerevisiae deletion strains, locus YKR001C, strain vps1, stronger effect = lower value 0.994 | S. cerevisiae deletion strains, locus YLR039C, strain RIC1, stronger effect = lower value 1.01 | S. cerevisiae deletion strains, locus YLR058C, strain SHM2, stronger effect = lower value 1 | S. cerevisiae deletion strains, locus YLR102C, strain apc9, stronger effect = lower value 1.01 | S. cerevisiae deletion strains, locus YLR262C, strain YPT6, stronger effect = lower value 1.02 | S. cerevisiae deletion strains, locus YLR268W, strain sec22, stronger effect = lower value 1 | S. cerevisiae deletion strains, locus YLR330W, strain CHS5, stronger effect = lower value 1.01 | S. cerevisiae deletion strains, locus YLR342W, strain FKS1 (second series), stronger effect = lower value 1.02 | S. cerevisiae deletion strains, locus YLR371W, strain rom2, stronger effect = lower value 1.01 | S. cerevisiae deletion strains, locus YLR418C, strain cdc73, stronger effect = lower value 0.995 | S. cerevisiae deletion strains, locus YML016C, strain PPZ1, stronger effect = lower value 1 | S. cerevisiae deletion strains, locus YML032C, strain rad52, stronger effect = lower value 1 | S. cerevisiae deletion strains, locus YML124C, strain tub3, stronger effect = lower value 0.997 | S. cerevisiae deletion strains, locus YMR078C, strain ctf18, stronger effect = lower value 0.992 | S. cerevisiae deletion strains, locus YMR223W, strain ubp8, stronger effect = lower value 1 | S. cerevisiae deletion strains, locus YMR263W, strain SAP30, stronger effect = lower value 1.01 | S. cerevisiae deletion strains, locus YMR307W, strain GAS1, stronger effect = lower value 1.02 | S. cerevisiae deletion strains, locus YNL067W, strain RPL9B, stronger effect = lower value 1.01 | S. cerevisiae deletion strains, locus YNL128W, strain TEP1, stronger effect = lower value 1.01 | S. cerevisiae deletion strains, locus YNL153C, strain GIM3, stronger effect = lower value 1.02 | S. cerevisiae deletion strains, locus YNL233W, strain BNI4, stronger effect = lower value 0.994 | S. cerevisiae deletion strains, locus YNL250W, strain rad50, stronger effect = lower value 1 | S. cerevisiae deletion strains, locus YNL271C, strain bni1, stronger effect = lower value 0.998 | S. cerevisiae deletion strains, locus YNL298W, strain CLA4, stronger effect = lower value 0.995 | S. cerevisiae deletion strains, locus YNL307C, strain MCK1, stronger effect = lower value 1.01 | S. cerevisiae deletion strains, locus YNL322C, strain KRE1, stronger effect = lower value 1.01 | S. cerevisiae deletion strains, locus YNR052C, strain pop2, stronger effect = lower value 1.01 | S. cerevisiae deletion strains, locus YOL006C, strain TOP1, stronger effect = lower value 1.03 | S. cerevisiae deletion strains, locus YOL012C, strain htz1 0.948 | S. cerevisiae deletion strains, locus YOL147C, strain pex11, stronger effect = lower value 0.997 | S. cerevisiae deletion strains, locus YOR061W, strain CKA2, stronger effect = lower value 1 | S. cerevisiae deletion strains, locus YOR069W, strain VPS5, stronger effect = lower value 1 | S. cerevisiae deletion strains, locus YOR136W, strain idh2, stronger effect = lower value 0.999 | S. cerevisiae deletion strains, locus YOR144C, strain elg1, stronger effect = lower value 1 | S. cerevisiae deletion strains, locus YOR184W, strain ser1, stronger effect = lower value 1.03 | S. cerevisiae deletion strains, locus YOR316C, strain cot1, stronger effect = lower value 1 | S. cerevisiae deletion strains, locus YPL055C, strain LGE1, stronger effect = lower value 1.03 | S. cerevisiae deletion strains, locus YPL241C, strain CIN2, stronger effect = lower value 1.01 | S. cerevisiae deletion strains, locus YPR119W, strain clb2, stronger effect = lower value 0.999 | S. cerevisiae deletion strains, locus YPR141C, strain kar3, stronger effect = lower value 1 | S. cerevisiae deletion strains, locus YPR163C, strain tif3, stronger effect = lower value 1 | S. cerevisiae deletion strains, locus YPR167C, strain met16, stronger effect = lower value 0.999 | S. cerevisiae deletion strains, strain wtn01, stronger effect = lower value 0.995 | S. cerevisiae strains, strain wild type, stronger effect = lower value 1.01
